# Screen size: about 5,500 compounds; about 2,000 (36%) were called active. About 18% were inconclusive and are not listed. Some of the results follow. Values without a mark were called inactive. Rule as the data show it: active = normalized growth mostly below about 0.91 (no sharp cut-off); inconclusive = no clear call, values can overlap the other calls; inactive = mostly above about 0.92.
# Assay: chemical genetic growth profiling, strain panel (AID 1159580);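 also: tested at 20 µM; growth read once vehicle control cultures reached saturation at 30 °C; 1 = growth at the plate median or of vehicle wells; lower values mean less growth of the strain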
# Conditions: growth OD
# [1] = S. cerevisiae deletion strains, locus YDL101C, strain DUN1, stronger effect = lower value
# [2] = S. cerevisiae deletion strains, locus YHR030C, strain SLT2, stronger effect = lower value
smiles,measurement,setting,value
CC(C)(C)S(=O)(=O)/C(C#N)=C/N1CCCCC1,normalized growth,"S. cerevisiae deletion strains, locus YBR229C, strain ROT2, stronger effect = lower value",1.02
same,normalized growth,[1],0.989
same,normalized growth,"S. cerevisiae deletion strains, locus YDR150W, strain NUM1, stronger effect = lower value",0.995
same,normalized growth,"S. cerevisiae deletion strains, locus YEL061C, strain CIN8, stronger effect = lower value",1.05
same,normalized growth,"S. cerevisiae deletion strains, locus YGR078C, strain PAC10, stronger effect = lower value",0.993
same,normalized growth,[2],1.02
same,normalized growth,"S. cerevisiae deletion strains, locus YHR087W, strain rtc3, stronger effect = lower value",0.992
same,normalized growth,"S. cerevisiae deletion strains, locus YJL187C, strain SWE1, stronger effect = lower value",0.986
same,normalized growth,"S. cerevisiae deletion strains, locus YJR043C, strain POL32, stronger effect = lower value",0.983
same,normalized growth,"S. cerevisiae deletion strains, locus YJR075W, strain HOC1, stronger effect = lower value",1.02
same,normalized growth,"S. cerevisiae deletion strains, locus YLR039C, strain RIC1, stronger effect = lower value",1.02
same,normalized growth,"S. cerevisiae deletion strains, locus YLR058C, strain SHM2 (second series), stronger effect = lower value",1.01
same,normalized growth,"S. cerevisiae deletion strains, locus YLR085C, strain ARP6, stronger effect = lower value",1.04
same,normalized growth,"S. cerevisiae deletion strains, locus YLR262C, strain YPT6, stronger effect = lower value",1.03
same,normalized growth,"S. cerevisiae deletion strains, locus YML094W, strain GIM5, stronger effect = lower value",1.02
same,normalized growth,"S. cerevisiae deletion strains, locus YMR219W, strain ESC1, stronger effect = lower value",1.02
same,normalized growth,"S. cerevisiae deletion strains, locus YMR263W, strain SAP30, stronger effect = lower value",1
same,normalized growth,"S. cerevisiae deletion strains, locus YNL128W, strain TEP1, stronger effect = lower value",1
same,normalized growth,"S. cerevisiae deletion strains, locus YNL153C, strain GIM3, stronger effect = lower value",1
same,normalized growth,"S. cerevisiae deletion strains, locus YNL298W, strain CLA4 (second series), stronger effect = lower value",1.02
same,normalized growth,"S. cerevisiae deletion strains, locus YNL322C, strain KRE1, stronger effect = lower value",1.02
same,normalized growth,"S. cerevisiae deletion strains, locus YNR030W, strain Alg12, stronger effect = lower value",1.02
same,normalized growth,"S. cerevisiae deletion strains, locus YPL055C, strain LGE1, stronger effect = lower value",0.963
same,normalized growth,"S. cerevisiae deletion strains, locus YPL241C, strain CIN2, stronger effect = lower value",1.02
same,normalized growth,"S. cerevisiae deletion strains, locus YPR135W, strain CTF4, stronger effect = lower value",0.988
same,normalized growth,"S. cerevisiae strains, strain wild type, stronger effect = lower value",1.01
O=c1c2ccccc2[nH]c(=S)n1-c1cccc(C(F)(F)F)c1,normalized growth,"S. cerevisiae deletion strains, locus YAR019C, strain CDC15, stronger effect = lower value",0.927
same,normalized growth,"S. cerevisiae deletion strains, locus YBL105C, strain PKC1, stronger effect = lower value",0.811 (active)
same,normalized growth,"S. cerevisiae deletion strains, locus YBR135W, strain CKS1, stronger effect = lower value",0.792 (active)
same,normalized growth,"S. cerevisiae deletion strains, locus YBR136W, strain MEC1, stronger effect = lower value",0.774 (active)
same,normalized growth,"S. cerevisiae deletion strains, locus YBR160W, strain CDC28, stronger effect = lower value",0.923
same,normalized growth,"S. cerevisiae deletion strains, locus YDL017W, strain CDC7, stronger effect = lower value",0.846 (active)
same,normalized growth,[1],0.954
same,normalized growth,"S. cerevisiae deletion strains, locus YDL108W, strain KIN28, stronger effect = lower value",0.565 (active)
same,normalized growth,"S. cerevisiae deletion strains, locus YDL132W, strain cdc53, stronger effect = lower value",0.944
same,normalized growth,"S. cerevisiae deletion strains, locus YDL214C, strain PRR2, stronger effect = lower value",0.908
same,normalized growth,"S. cerevisiae deletion strains, locus YDR052C, strain DBF4, stronger effect = lower value",0.885 (active)
same,normalized growth,"S. cerevisiae deletion strains, locus YDR226W, strain ADK1, stronger effect = lower value",0.956
same,normalized growth,"S. cerevisiae deletion strains, locus YDR477W, strain SNF1, stronger effect = lower value",0.427 (active)
same,normalized growth,"S. cerevisiae deletion strains, locus YER123W, strain YCK3, stronger effect = lower value",0.899
same,normalized growth,"S. cerevisiae deletion strains, locus YER133W, strain GLC7, stronger effect = lower value",0.343 (active)
same,normalized growth,"S. cerevisiae deletion strains, locus YFL009W, strain cdc4, stronger effect = lower value",0.95
same,normalized growth,"S. cerevisiae deletion strains, locus YFL029C, strain CAK1, stronger effect = lower value",0.633 (active)
same,normalized growth,"S. cerevisiae deletion strains, locus YFR003C, strain YPI1, stronger effect = lower value",0.917
same,normalized growth,"S. cerevisiae deletion strains, locus YFR019W, strain FAB1, stronger effect = lower value",0.97
same,normalized growth,"S. cerevisiae deletion strains, locus YFR028C, strain CDC14, stronger effect = lower value",0.949
same,normalized growth,"S. cerevisiae deletion strains, locus YGR040W, strain KSS1, stronger effect = lower value",0.513 (active)
same,normalized growth,"S. cerevisiae deletion strains, locus YGR052W, strain FMP48, stronger effect = lower value",0.914
same,normalized growth,"S. cerevisiae deletion strains, locus YGR092W, strain DBF2, stronger effect = lower value",0.874
same,normalized growth,[2],0.334 (active)
same,normalized growth,"S. cerevisiae deletion strains, locus YHR079C, strain IRE1, stronger effect = lower value",0.837
same,normalized growth,"S. cerevisiae deletion strains, locus YHR082C, strain KSP1, stronger effect = lower value",0.832
same,normalized growth,"S. cerevisiae deletion strains, locus YHR205W, strain SCH9, stronger effect = lower value",0.748
same,normalized growth,"S. cerevisiae deletion strains, locus YJL095W, strain BCK1, stronger effect = lower value",0.182 (active)
same,normalized growth,"S. cerevisiae deletion strains, locus YJL128C, strain PBS2, stronger effect = lower value",0.957
same,normalized growth,"S. cerevisiae deletion strains, locus YJL157C, strain FAR1, stronger effect = lower value",0.925
same,normalized growth,"S. cerevisiae deletion strains, locus YJR016C, strain ILV3, stronger effect = lower value",0.717 (active)
same,normalized growth,"S. cerevisiae deletion strains, locus YJR066W, strain TOR1 (second series), stronger effect = lower value",0.892
same,normalized growth,"S. cerevisiae deletion strains, locus YJR066W, strain TOR1, stronger effect = lower value",0.799
same,normalized growth,"S. cerevisiae deletion strains, locus YKL048C, strain ELM1, stronger effect = lower value",0.862
same,normalized growth,"S. cerevisiae deletion strains, locus YKL067W, strain YNK1, stronger effect = lower value",0.927
same,normalized growth,"S. cerevisiae deletion strains, locus YKL101W, strain HSL1, stronger effect = lower value",0.865
same,normalized growth,"S. cerevisiae deletion strains, locus YKL193C, strain SDS22, stronger effect = lower value",0.917
same,normalized growth,"S. cerevisiae deletion strains, locus YKL203C, strain TOR2, stronger effect = lower value",0.352 (active)
same,normalized growth,"S. cerevisiae deletion strains, locus YLR113W, strain HOG1, stronger effect = lower value",0.912
same,normalized growth,"S. cerevisiae deletion strains, locus YLR133W, strain CKI1, stronger effect = lower value",0.895
same,normalized growth,"S. cerevisiae deletion strains, locus YLR403W, strain SFP1, stronger effect = lower value",0.459 (active)
same,normalized growth,"S. cerevisiae deletion strains, locus YML070W, strain DAK1, stronger effect = lower value",0.926
same,normalized growth,"S. cerevisiae deletion strains, locus YMR205C, strain PFK2 (second series), stronger effect = lower value",0.894
same,normalized growth,"S. cerevisiae deletion strains, locus YNL006W, strain LST8, stronger effect = lower value",0.965
same,normalized growth,"S. cerevisiae deletion strains, locus YNL020C, strain ARK1, stronger effect = lower value",0.886
same,normalized growth,"S. cerevisiae deletion strains, locus YNL161W, strain CBK1, stronger effect = lower value",0.929
same,normalized growth,"S. cerevisiae deletion strains, locus YNL183C, strain NPR1, stronger effect = lower value",0.852
same,normalized growth,"S. cerevisiae deletion strains, locus YNL207W, strain RIO2, stronger effect = lower value",0.943
same,normalized growth,"S. cerevisiae deletion strains, locus YNL222W, strain SSU72, stronger effect = lower value",0.944
same,normalized growth,"S. cerevisiae deletion strains, locus YNL307C, strain MCK1 (second series), stronger effect = lower value",0.884
same,normalized growth,"S. cerevisiae deletion strains, locus YOL136C, strain PFK27, stronger effect = lower value",0.93
same,normalized growth,"S. cerevisiae deletion strains, locus YOR061W, strain CKA2, stronger effect = lower value",0.833
same,normalized growth,"S. cerevisiae deletion strains, locus YOR119C, strain RIO1, stronger effect = lower value",0.347 (active)
same,normalized growth,"S. cerevisiae deletion strains, locus YOR231W, strain MKK1, stronger effect = lower value",0.872
same,normalized growth,"S. cerevisiae deletion strains, locus YOR329C, strain SCD5, stronger effect = lower value",0.948
same,normalized growth,"S. cerevisiae deletion strains, locus YPL031C, strain PHO85, stronger effect = lower value",0.589 (active)
same,normalized growth,"S. cerevisiae deletion strains, locus YPL153C, strain RAD53, stronger effect = lower value",0.646 (active)
same,normalized growth,"S. cerevisiae deletion strains, locus YPL204W, strain HRR25, stronger effect = lower value",0.719
same,normalized growth,"S. cerevisiae deletion strains, locus YPL209C, strain IPL1, stronger effect = lower value",0.95
same,normalized growth,"S. cerevisiae deletion strains, locus YPL256C, strain CLN2, stronger effect = lower value",0.824 (active)
same,normalized growth,"S. cerevisiae deletion strains, locus YPR025C, strain CCL1, stronger effect = lower value",0.946
same,normalized growth,"S. cerevisiae deletion strains, locus YPR106W, strain ISR1, stronger effect = lower value",0.948
same,normalized growth,"S. cerevisiae deletion strains, locus YPR111W, strain DBF20, stronger effect = lower value",0.962
same,normalized growth,"S. cerevisiae deletion strains, strain NNK1, stronger effect = lower value",0.961
same,normalized growth,"S. cerevisiae deletion strains, strain TSCII, stronger effect = lower value",0.889

# From PubChem BioAssay AID1159580 (chemical genetic matrix, 2015)
